# Experimental data taken from PubChem BioAssay.
# Activity calls are given as the source filed them.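 The calls were made as follows, unless noted: active = at least 20% inhibition of 6-phosphogluconate dehydrogenase activity; inactive = the rest.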
# Key:
# [1] = target: 6-phosphogluconate dehydrogenase, decarboxylating (Homo sapiens) (UniProt P52209); experiment: inhibition of human phosphogluconate dehydrogenase – biochemical, recombinant enzyme, NADPH absorbance, primary screen (AID 1159550); conditions: recombinant 6PGD, NADPH absorbance 341 nm; at 10 µM; stronger effect = higher value
# 6-phosphogluconate dehydrogenase, decarboxylating (Homo sapiens), sequence (P52209 whole entry, looked up): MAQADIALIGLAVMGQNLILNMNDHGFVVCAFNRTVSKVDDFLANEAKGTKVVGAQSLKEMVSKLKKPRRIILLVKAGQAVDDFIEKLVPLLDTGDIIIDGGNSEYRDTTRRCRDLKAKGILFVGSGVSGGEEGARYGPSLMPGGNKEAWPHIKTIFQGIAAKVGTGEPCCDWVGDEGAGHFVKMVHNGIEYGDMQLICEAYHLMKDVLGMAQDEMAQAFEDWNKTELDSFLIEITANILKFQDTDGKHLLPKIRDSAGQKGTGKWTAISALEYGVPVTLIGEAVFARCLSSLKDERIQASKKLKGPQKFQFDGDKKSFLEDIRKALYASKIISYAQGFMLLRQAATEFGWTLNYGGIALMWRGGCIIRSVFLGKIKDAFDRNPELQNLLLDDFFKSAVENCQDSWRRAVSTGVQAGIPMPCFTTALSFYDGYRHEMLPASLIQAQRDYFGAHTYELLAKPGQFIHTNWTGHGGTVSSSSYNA
# [2] = EMT-state selective cytotoxicity in co-culture – imaging, PC-3E GFP, TEM4-18 mCherry, primary screen (AID 1345086;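 active = compounds killing one labelled cell type while sparing the other, by normalised counts and ratio limits, not self-fluorescent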;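 as to all read-outs here: cells exposed to compound for 72 h before imaging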;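 as to red/green cell ratio (normalised): normalised mesenchymal count divided by normalised epithelial count so high means epithelial killing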); conditions: PC-3E GFP / TEM4-18 mCherry co-culture, imaging cell counts, at 1 µM; for red/green cell ratio (normalised): actives lie on both sides, counts scaled to control wells, 1 = unselective
# [3] = target: Mitogen-activated protein kinase 7 (Homo sapiens) (UniProt Q13164); experiment: Gal4-ERK5 driven luciferase induction – cell-based, HTS, primary screen (AID 1508626;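 active = luciferase signal above three times the same-plate solvent-only control wells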;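 also: luciferase driven by Gal4-ERK5 fusion binding five Gal4 sites before minimal TATA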); conditions: HeLa Gal4-ERK5 transactivation, 18 h, at 5 µM, stronger effect = higher value
# Mitogen-activated protein kinase 7 (Homo sapiens), sequence (Q13164 whole entry, looked up, the tested form may be a part): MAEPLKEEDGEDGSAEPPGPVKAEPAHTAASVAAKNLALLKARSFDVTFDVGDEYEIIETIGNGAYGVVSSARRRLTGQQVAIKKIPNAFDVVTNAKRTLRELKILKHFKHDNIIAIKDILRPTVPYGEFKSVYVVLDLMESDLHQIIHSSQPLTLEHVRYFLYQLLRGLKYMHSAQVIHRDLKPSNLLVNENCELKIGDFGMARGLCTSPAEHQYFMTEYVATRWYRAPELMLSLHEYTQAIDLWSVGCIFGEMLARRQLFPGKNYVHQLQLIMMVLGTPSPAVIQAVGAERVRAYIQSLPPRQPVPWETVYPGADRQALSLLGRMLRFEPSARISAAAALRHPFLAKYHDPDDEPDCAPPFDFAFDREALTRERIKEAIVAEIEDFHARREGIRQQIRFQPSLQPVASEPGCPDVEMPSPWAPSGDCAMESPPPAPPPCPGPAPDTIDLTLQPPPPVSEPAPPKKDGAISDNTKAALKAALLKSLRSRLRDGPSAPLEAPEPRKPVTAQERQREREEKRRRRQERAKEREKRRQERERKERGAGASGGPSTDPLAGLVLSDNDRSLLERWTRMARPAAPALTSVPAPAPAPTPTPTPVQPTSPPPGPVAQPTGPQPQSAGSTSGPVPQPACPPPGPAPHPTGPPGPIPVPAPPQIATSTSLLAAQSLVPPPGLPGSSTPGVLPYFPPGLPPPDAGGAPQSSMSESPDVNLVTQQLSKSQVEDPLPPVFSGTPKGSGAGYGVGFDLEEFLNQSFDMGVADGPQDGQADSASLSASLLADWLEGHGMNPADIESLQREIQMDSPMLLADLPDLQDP
# [4] = measured here: epithelial PC-3E GFP cell survival
# [5] = measured here: mesenchymal TEM4-18 mCherry cell survival
SMILES,inhibition [1],red/green cell ratio (normalised) [2],"normalised cell number [2, 4]","normalised cell number [2, 5]",luciferase signal [3]
COc1ccc2c(c1)OC[C@@H](Cc1ccc(OC)c(OC)c1)[C@@H]2O,11.8% (inactive),0.93 (inactive),0.92,0.85,68 AU (inactive)
C=C(C)C1CC=C(CO)CC1 (stereo not given),1.85% (inactive),1.04 (inactive),0.95,0.99,68 AU (inactive)
COc1cc(O)c(C(C)=O)c(OC)c1,0.271% (inactive),0.74 (inactive),1.02,0.75,8 AU (inactive)
COc1ccc2c(c1)OCC(Cc1ccc(OC)c(OC(C)=O)c1)C2=O (stereo not given),2.88% (inactive),0.86 (inactive),0.47,0.4,80 AU (inactive)
OC[C@@H](O)[C@@H](O[C@@H]1O[C@H](CO)[C@@H](O)[C@H](O)[C@H]1O)[C@H](O)[C@@H](O)CO,10.6% (inactive),0.88 (inactive),1.03,0.9,208 AU (inactive)
C=CC(C)(O)CC/C=C(\C)CCC=C(C)C (stereo not given),-3.52% (inactive),1.02 (inactive),0.95,0.98,68 AU (inactive)
C=C1CCC2C(CC2(C)C)C(=O)CCC1O (stereo not given),28.4% (active),1.02 (inactive),0.93,0.96,132 AU (inactive)
CC(=O)c1c(O)cc(O)cc1O,-5.07% (inactive),1.24 (inactive),0.74,0.92,44 AU (inactive)
CCCCCC1C(=O)CCC1CC(=O)O (stereo not given),-5.33% (inactive),0.91 (inactive),0.07,0.07,56 AU (inactive)
CCOC(=O)c1c(C)cc(O)cc1O,0.669% (inactive),0.99 (inactive),0.99,0.99,72 AU (inactive)
O=C(O)C1(O)C[C@@H](O)C(O)[C@H](O)C1 (stereo not given in full),5.01% (inactive),0.8 (inactive),1.27,1.02,12 AU (inactive)
COc1cc(C)c2c(c1C=O)Oc1c(c(C)c(O)c3c1C(O)OC3=O)OC2=O (stereo not given),-0.395% (inactive),0.74 (inactive),0.95,0.7,44 AU (inactive)
COc1cc(C)c(C(=O)Oc2cc(C)c(C(=O)O)c(O)c2C)c(OC)c1C,17.4% (inactive),1.11 (inactive),0.88,0.98,92 AU (inactive)
COC(=O)[C@@]1(C)CCC[C@]2(C)c3ccc(O)c(C(C)C)c3CCC12 (stereo not given in full),-0.875% (inactive),1.1 (inactive),0.97,1.07,52 AU (inactive)
COC(=O)c1c(C)c2c(c(C)c1O)OC(=O)c1c(C)c(Cl)c(O)c(Cl)c1O2,11.2% (inactive),0.9 (inactive),1.03,0.93,128 AU (inactive)
CC(=O)Oc1cc(-c2coc3cc(OC(C)=O)c(OC(C)=O)c(OC(C)=O)c3c2=O)cc(OC(C)=O)c1OC(C)=O,-14.8% (inactive),0.88 (inactive),1.23,1.08,36 AU (inactive)
C=C1C2CC[C@@]3(C)[C@H](c4ccoc4)OC(=O)C[C@]13O[C@H]1CC(O)C(C)(C)C(CC(=O)OC)[C@@]21C (stereo not given in full),24.1% (active),1.02 (inactive),0.98,1,16 AU (inactive)
COc1c(CC(=O)c2cc3c(cc2O)OC(C)(C)C(O)C3)ccc2c1C=CC(C)(C)O2 (stereo not given),5.33% (inactive),0.66 (inactive),1.48,0.97,40 AU (inactive)
COc1ccc(C(=O)CC(=O)O)c2c1C=CC(C)(C)O2,10.2% (inactive),0.95 (inactive),0.98,0.93,60 AU (inactive)
COc1c2c(cc3occ(-c4ccc5c(c4)OCO5)c(=O)c13)OC(C)(C)C=C2,-0.247% (inactive),0.95 (inactive),1.19,1.14,60 AU (inactive)
COc1c(O)cc2oc3cc(O)c(CC=C(C)C)c(O)c3c(=O)c2c1CC=C(C)C,11.6% (inactive),0.81 (inactive),1.13,0.91,40 AU (inactive)
O=c1cc(-c2cc(O)c(O)c(O)c2)oc2cc(O)cc(O)c12,5.62% (inactive),1.14 (inactive),0.99,1.12,72 AU (inactive)
CC1=CC2C(CC1=O)C(C)=CCC2C(C)C (stereo not given),2.64% (inactive),1.21 (inactive),1.06,1.28,24 AU (inactive)
CCCCCC(=O)Cc1cc(O)cc(O)c1C(=O)Oc1cc(CC(=O)CCCCC)c(C(=O)O)c(OC)c1,6.8% (inactive),1.08 (inactive),0.95,1.03,160 AU (inactive)
COC(=O)c1c(OC)cc2c(c1C)Oc1c(Cl)c(O)c(Cl)c(C)c1C(=O)O2,-6.18% (inactive),1.02 (inactive),1.07,1.1,56 AU (inactive)
C=C1[C@H]2CC[C@@]3(C)[C@H](c4ccoc4)OC(=O)C[C@]13O[C@H]1C[C@H](O)C(C)(C)[C@H](CC(=O)OC)[C@]12C,-1.87% (inactive),1.12 (inactive),0.91,1.02,8 AU (inactive)
CC(C)=CCC/C(C)=C/CC/C(C)=C/CO,1.99% (inactive),0.89 (inactive),1.03,0.91,88 AU (inactive)
O=c1c(-c2cc(O)c(O)c(O)c2)coc2cc(O)c(O)c(O)c12,29.2% (active),0.99 (inactive),1.01,1,220 AU (active)
CCC(C(N)=O)c1ccccc1 (stereo not given),-20.8% (inactive),0.96 (inactive),1.17,1.12,68 AU (inactive)
